# PubChem BioAssay (Tox21)
# Several values for one entry are separate records, joined by “and”; a condition that tells them apart may be missing. Equal values may be shown once. Inconclusive results are not listed. Entries that show only a call come without a potency. The source holds several records for some structures; these can differ, active in one and inactive in another. Activity calls are given as the source filed them. Unless noted, the call rests on the fitted dose curve.
# Experiments:
# [1] = Nuclear factor erythroid 2-related factor 2/antioxidant responsive element (Nrf2/ARE) small molecule agonists: qHTS cell viability counter screen in human keratinocytes (AID 1919968; active means well fitted curve in the direction sought with a large enough effect in the repeat runs; an effect the other way counts as inactive or inconclusive; further: nearly all actives have a fitted effect of over 55% in size; further: potency means the concentration at half of the fitted maximal effect)
# Outline: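 Fluorescence read-out from CellTiter-Fluor after 1 h at 37 C. Wells held HaCaT-derived ARE-luciferase reporter cells (1,500/well) treated 23 h with DMSO-dissolved compounds. Run in the same wells as the luciferase agonist read.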
# [2] = Nuclear factor erythroid 2-related factor 2/antioxidant responsive element (Nrf2/ARE) small molecule agonists: luciferase reporter gene qHTS assay in human keratinocytes (AID 1919969); further: nearly all actives have a fitted effect of over 35% in size; further: potency means the concentration at half of the fitted maximal effect
# [3] = molecular target: Gonadotropin-releasing hormone receptor (Homo sapiens) (UniProt P30968); assay: Human gonadotropin-releasing hormone receptor (GnRHR) small molecule agonists, calcium flux assay in GnRHR-HEK293 cells (AID 1920063); further: nearly all actives have a fitted effect of over 35% in size
# Sequence of Gonadotropin-releasing hormone receptor (Homo sapiens) (P30968 whole entry, looked up): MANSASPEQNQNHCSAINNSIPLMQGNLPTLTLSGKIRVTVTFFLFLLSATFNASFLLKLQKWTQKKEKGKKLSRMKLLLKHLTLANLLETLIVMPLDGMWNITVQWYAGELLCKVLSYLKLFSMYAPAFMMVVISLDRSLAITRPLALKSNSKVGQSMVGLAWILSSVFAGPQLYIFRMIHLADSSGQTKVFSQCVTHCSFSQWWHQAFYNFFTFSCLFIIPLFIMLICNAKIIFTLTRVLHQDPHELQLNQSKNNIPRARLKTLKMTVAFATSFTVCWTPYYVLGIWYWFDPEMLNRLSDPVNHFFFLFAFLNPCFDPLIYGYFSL
# Outline: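 Calcium-dye fluorescence, Ex/Em=480/540, recorded every 1 sec over 3 min after compound addition to GnRHR-HEK293 cells. Cells had been seeded 18 hours earlier and dye-loaded for 1 hour at 37 C. Fifteen concentrations, triplicates.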
# [4] = molecular target: KiSS-1 receptor (Homo sapiens) (UniProt Q969F8); assay: Human kisspeptin (KISS1R) small molecule agonists, calcium flux assay in KISS1R-HEK293 cells (AID 1920064; active means well fitted curve in the direction sought with a large enough effect in the repeat runs; an effect the other way counts as inactive or inconclusive)
# Sequence of KiSS-1 receptor (Homo sapiens) (Q969F8 whole entry, looked up): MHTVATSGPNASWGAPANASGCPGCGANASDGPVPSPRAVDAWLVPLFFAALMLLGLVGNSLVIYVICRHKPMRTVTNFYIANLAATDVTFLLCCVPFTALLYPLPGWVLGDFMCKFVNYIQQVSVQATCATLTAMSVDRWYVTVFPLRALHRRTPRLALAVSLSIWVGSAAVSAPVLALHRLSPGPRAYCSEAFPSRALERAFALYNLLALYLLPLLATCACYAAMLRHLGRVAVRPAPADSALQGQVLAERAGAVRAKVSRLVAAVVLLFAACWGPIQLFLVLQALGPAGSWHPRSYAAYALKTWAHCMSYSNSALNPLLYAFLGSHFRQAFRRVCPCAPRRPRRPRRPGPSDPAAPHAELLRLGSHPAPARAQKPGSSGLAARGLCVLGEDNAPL
# Outline: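 Calcium flux read-out: kinetic fluorescence at Ex/Em=480/540, 1 s intervals over 3 min, after pin-tool compound addition to dye-loaded KISS1R-HEK293 cells. Fifteen concentrations, triplicates.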
# [5] = G protein-coupled receptor (GPCR) small molecule agonists, calcium flux assay: HEK293 wild type cell line counter screen (AID 1920065)
# Outline: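 Agonist mode; 18 h seeding at 37 C, 1 h dye load at 37 C; compounds pinned from DMSO, ATP as positive control; kinetic fluorescence 480/540 nm, 3 min, 1 s reads; 15 concentrations, triplicate.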
# [6] = p53 small molecule agonists, cell-based qHTS assay with human liver microsomes (AID 1963577);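 further: p53 response element beta-lactamase reporter cells with liver microsomes plus NADPH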
# Outline: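 16 h, 37 C exposure of p53RE-bla cells to compounds with human liver microsomes and NADPH (0.5 mg/mL final each); detection via LiveBLAzer mixture, 2 h dark at room temperature.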
# [7] = p53 small molecule agonists, cell-based qHTS assay with rat liver microsomes (AID 1963578)
# Outline: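 With rat liver microsomes and NADPH present (0.5 mg/mL final each), p53RE-bla cells are treated with compound for 16 h at 37 C. LiveBLAzer detection mixture is then applied for 2 h at room temperature in the dark.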
# [8] = p53 small molecule agonists, cell-based qHTS assay with human liver microsomes: qHTS cell viability counter screen (AID 1963579); further: nearly all actives have a fitted effect of over 45% in size
# Outline: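 In this multiplexed counter screen, the reporter plates were subsequently treated with CellTiter-Glo so that cell viability, reflected by luminescence, could be recorded for p53RE-bla cells dosed 16 h with compounds under microsomal activation (HLM and NADPH).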
# [9] = p53 small molecule agonists, cell-based qHTS assay with rat liver microsomes: qHTS cell viability counter screen (AID 1963580); further: nearly all actives have a fitted effect of over 45% in size
# Outline: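 Cytotoxicity counter screen: intracellular ATP read by CellTiter-Glo luminescence in the p53 reporter wells. HCT-116 p53RE-bla cells were treated for 16 h at 37 C alongside rat liver microsomes and NADPH, each 0.5 mg/mL final.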
# [10] = p53 small molecule agonists, cell-based qHTS assay: qHTS cell viability counter screen (AID 1963581); further: nearly all actives have a fitted effect of over 45% in size
# Outline: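 Cytotoxicity read-out: ATP-based luminescence (CellTiter-Glo, 30 min RT) measured in the same wells as the p53 reporter assay, HCT-116 p53RE-bla cells, 16 h compound exposure at 37 C.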
# [11] = p53 small molecule agonists, cell-based qHTS assay (AID 1963582; active means well fitted activation curve with a large enough effect in the signal ratio in the repeat runs, not every such curve was filed as active; the % refers to the signal ratio)
# Outline: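 Fluorescence intensity read-out of a beta-lactamase reporter under a p53 response element. Cells were exposed to DMSO-dissolved compounds for 16 h at 37 C, then developed with FRET substrate for 2 h at RT.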
# [12] = molecular target: 5-hydroxytryptamine receptor 2A (Homo sapiens) (UniProt P28223); assay: 5-hydroxytryptamine receptor 2A (HTR2A) small molecule antagonists, cell-based qHTS assay (AID 1963586); further: nearly all actives have a fitted effect of over 45% in size; further: potency means the concentration at half of the fitted maximal effect
# Sequence of 5-hydroxytryptamine receptor 2A (Homo sapiens) (P28223 whole entry, looked up): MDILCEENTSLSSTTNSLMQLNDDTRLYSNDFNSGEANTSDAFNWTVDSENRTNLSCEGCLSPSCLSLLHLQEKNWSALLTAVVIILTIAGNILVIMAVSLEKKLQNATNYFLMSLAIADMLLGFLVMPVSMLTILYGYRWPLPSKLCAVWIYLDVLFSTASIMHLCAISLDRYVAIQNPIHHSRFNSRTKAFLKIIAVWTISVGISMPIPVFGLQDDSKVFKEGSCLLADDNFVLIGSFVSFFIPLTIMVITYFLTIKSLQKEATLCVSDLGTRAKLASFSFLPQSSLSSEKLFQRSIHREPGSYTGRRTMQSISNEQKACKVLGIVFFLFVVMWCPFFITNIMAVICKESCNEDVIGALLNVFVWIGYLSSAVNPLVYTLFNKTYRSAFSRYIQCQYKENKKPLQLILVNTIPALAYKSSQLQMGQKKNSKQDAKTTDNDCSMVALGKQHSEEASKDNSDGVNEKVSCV
# Outline: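 CHO cells stably expressing human HTR2A were plated for 18 h at 37 C, then loaded with calcium dye for 1 h. Compounds were preincubated 5 min at room temperature before DOI (4 nM solution) was added. Kinetic fluorescence was read for 3 min.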
# [13] = molecular target: 5-hydroxytryptamine receptor 2A (Homo sapiens) (UniProt P28223); assay: 5-hydroxytryptamine receptor 2A (HTR2A) small molecule agonists, cell-based qHTS assay (AID 1963587); further: nearly all actives have a fitted effect of over 30% in size
# Outline: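 Kinetic calcium-flux fluorescence (2 min, 1 sec intervals) after compound addition in agonist mode. HTR2A-CHO cells were cultured 18 h, then dye-loaded 1 h at 37 C.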
# [14] = molecular target: Muscarinic acetylcholine receptor M1 (Homo sapiens) (UniProt P11229); assay: Cholinergic receptor muscarinic 1 (CHRM1) small molecule antagonists, cell-based qHTS assay (AID 1963588); further: nearly all actives have a fitted effect of over 40% in size; further: potency means the concentration at half of the fitted maximal effect
# Sequence of Muscarinic acetylcholine receptor M1 (Homo sapiens) (P11229 whole entry, looked up): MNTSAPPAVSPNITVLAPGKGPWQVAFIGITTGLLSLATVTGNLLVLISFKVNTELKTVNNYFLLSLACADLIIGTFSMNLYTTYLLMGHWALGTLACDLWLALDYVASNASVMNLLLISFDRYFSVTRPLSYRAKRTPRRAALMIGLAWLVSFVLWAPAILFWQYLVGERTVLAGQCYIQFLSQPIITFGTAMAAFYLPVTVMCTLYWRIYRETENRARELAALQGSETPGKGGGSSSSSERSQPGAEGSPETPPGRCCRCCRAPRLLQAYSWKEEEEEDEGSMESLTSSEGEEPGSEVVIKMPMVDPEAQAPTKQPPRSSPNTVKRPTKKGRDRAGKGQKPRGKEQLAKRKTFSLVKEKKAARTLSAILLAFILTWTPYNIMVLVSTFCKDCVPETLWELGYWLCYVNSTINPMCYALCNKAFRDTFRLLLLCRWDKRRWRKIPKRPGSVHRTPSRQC
# Outline: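 Compounds were tested at 15 concentrations in three independent runs. Dye-loaded CHRM1-CHO cells were exposed 5 min at room temperature before stimulation by acetylcholine added at 50nM. Intracellular calcium was read kinetically on FDSS for 3 min.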
# [15] = cAMP Responsive Elements (CRE) small molecule agonists, cell-based qHTS assay (AID 1963590); further: potency means the concentration at half of the fitted maximal effect
# Outline: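 Beta-lactamase reporter readout: LiveBLAzer B/G FRET substrate, 2 h at room temperature, added after 3 h compound treatment of CRE-bla HEK 293T cells at 37 C/5% CO2.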
# [16] = cAMP Responsive Elements (CRE) small molecule antagonists, cell-based qHTS assay (AID 1963591; active means well fitted inhibition curve with a large enough effect in the signal ratio in the repeat runs, not every such curve was filed as active; the % refers to the signal ratio)
# Outline: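 HEK293T CRE-bla; 18 h preincubation; compound pin-transfer; NKH477 0.25 uM final, 3 h, 37 C; LiveBLAzer FRET substrate 2 h RT.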
# [17] = molecular target: Beta-2 adrenergic receptor (Homo sapiens) (UniProt P07550); assay: Adrenergic beta2 receptor (ADRB2) small molecule antagonists, cell-based qHTS assay (AID 1963592); further: series mostly up to about 92 µM; nearly all actives have a fitted effect of over 50% in size
# Sequence of Beta-2 adrenergic receptor (Homo sapiens) (P07550 whole entry, looked up): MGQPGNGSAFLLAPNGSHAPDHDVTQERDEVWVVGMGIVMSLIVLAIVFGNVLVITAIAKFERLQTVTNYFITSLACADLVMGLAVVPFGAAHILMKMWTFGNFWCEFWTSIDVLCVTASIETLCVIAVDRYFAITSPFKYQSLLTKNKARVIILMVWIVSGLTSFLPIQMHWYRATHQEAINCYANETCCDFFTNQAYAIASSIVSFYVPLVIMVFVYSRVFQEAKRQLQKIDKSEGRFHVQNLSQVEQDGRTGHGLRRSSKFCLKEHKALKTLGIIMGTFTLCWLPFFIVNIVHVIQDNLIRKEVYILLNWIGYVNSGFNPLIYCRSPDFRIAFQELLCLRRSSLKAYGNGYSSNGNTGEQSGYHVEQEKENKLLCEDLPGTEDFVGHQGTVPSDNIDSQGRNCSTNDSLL
# Outline: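 Assay format: CHO-ADRB2 cells, 18-20hr seeding at 37C/5% CO2, then compound plus 1nM isoproterenol agonist mix for 0.5hr RT. Homogeneous time-resolved fluorescence cAMP detection after 1hr, expressed as 665/615 nm ratio.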
# [18] = molecular target: Beta-2 adrenergic receptor (Homo sapiens) (UniProt P07550); assay: Adrenergic beta2 receptor (ADRB2) small molecule agonists, cell-based qHTS assay (AID 1963593);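 further: CHO cells stably overexpressing human ADRB2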
# Outline: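 CHO cells stably over-expressing ADRB2 were plated overnight at 37C, then dosed with compounds plus a stimulation mix containing 100uM IBMX and 25uM Ro-20-1724 for 0.5hr at room temperature. cAMP was measured by HTRF competition, 1hr.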
# [19] = molecular target: D(2) dopamine receptor (Homo sapiens) (UniProt P14416); assay: Dopamine D2 receptor (DRD2) small molecule agonists, cell-based qHTS assay (AID 1963594); further: nearly all actives have a fitted effect of over 35% in size
# Sequence of D(2) dopamine receptor (Homo sapiens) (P14416 whole entry, looked up): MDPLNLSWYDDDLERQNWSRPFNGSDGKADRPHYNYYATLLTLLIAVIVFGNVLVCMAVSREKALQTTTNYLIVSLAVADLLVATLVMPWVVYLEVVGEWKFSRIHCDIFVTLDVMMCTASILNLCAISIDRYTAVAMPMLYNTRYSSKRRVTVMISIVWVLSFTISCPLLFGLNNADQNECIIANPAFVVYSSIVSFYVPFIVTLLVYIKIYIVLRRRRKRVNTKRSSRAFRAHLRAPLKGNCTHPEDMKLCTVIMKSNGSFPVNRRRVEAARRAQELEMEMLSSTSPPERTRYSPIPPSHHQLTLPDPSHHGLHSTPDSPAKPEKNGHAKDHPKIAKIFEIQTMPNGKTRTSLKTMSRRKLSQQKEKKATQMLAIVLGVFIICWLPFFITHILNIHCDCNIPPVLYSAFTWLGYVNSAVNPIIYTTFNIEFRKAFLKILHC
# Outline: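 cAMP accumulation in DRD2-HEK293 cells measured by HTRF after 1 h detection; compounds added 10 min before NKH477 (200nM […]) forskolin-analogue stimulation, 30 min at room temperature, with Ro20-1724 present at 0.1 mM final.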
# [20] = molecular target: D(2) dopamine receptor (Homo sapiens) (UniProt P14416); assay: Dopamine D2 receptor (DRD2) small molecule antagonists, cell-based qHTS assay (AID 1963595; active means well fitted inhibition curve with a large enough effect in the signal ratio in the repeat runs, with a control signal flat; the % refers to the signal ratio)
# Outline: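 HEK293 cells stably expressing DRD2 were preincubated with 0.1 mM Ro20-1724, then with compound for 10 min at room temperature. Cells were stimulated with 200 nM NKH477 plus 12 nM quinpirole for 30 min, and cAMP was read by HTRF.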
Compound,Potency [1],Potency [2],Potency [3],Potency [4],Potency [5],Potency [6],Potency [7],Potency [8],Potency [9],Potency [10],Potency [11],Potency [12],Potency [13],Potency [14],Potency [15],Potency [16],Potency [17],Potency [18],Potency [19],Potency [20]
CC(=O)Nc1ccc(N=Nc2cc(C)ccc2O)cc1,inactive,inactive,inactive,inactive,inactive,inactive,inactive,inactive,inactive,inactive,inactive,inactive,inactive,inactive,inactive,inactive,inactive,inactive,,
CCCCOC(=O)C(=O)OCCCC,inactive,inactive,inactive,inactive,inactive,inactive,inactive,inactive,inactive,inactive,inactive,inactive,inactive,inactive,inactive,inactive,inactive,inactive,inactive,inactive
CCN(CC)CC(=O)OCC(=O)[C@@]1(O)CC[C@H]2[C@@H]3CCC4=CC(=O)CC[C@]4(C)[C@H]3[C@@H](O)C[C@@]21C,inactive,inactive,inactive,inactive,inactive,inactive,inactive,inactive,inactive,inactive,inactive,inactive,inactive,inactive,inactive,inactive,inactive,inactive,inactive,inactive
CC1COc2ccccc2N1 (centres undefined),inactive,54.5 µM (active),inactive,inactive,inactive,inactive,inactive,inactive,inactive,inactive,inactive,inactive,inactive,inactive,inactive,inactive,inactive,inactive,inactive,inactive
CCOc1ccc(Cc2nccc3cc(OCC)c(OCC)cc23)cc1OCC,4.22 µM (active),inactive,inactive,inactive,inactive,inactive,inactive,inactive,inactive,inactive,inactive,inactive,inactive,inactive,6.68 µM (active),inactive,inactive,,inactive,
CC(C)N=C(N)/N=C(\N)Nc1ccc(Cl)cc1,inactive,inactive,inactive,inactive,inactive,inactive,inactive,inactive,inactive,inactive,inactive,inactive,inactive,0.729 µM (active),inactive,inactive,inactive,inactive,inactive,inactive
O=C(CCN1CCN(CCO)CC1)N1c2ccccc2Sc2ccc(C(F)(F)F)cc21,inactive,inactive,inactive,inactive,inactive,inactive,inactive,inactive,inactive,inactive,inactive,inactive,inactive,inactive,inactive,inactive,inactive,inactive,inactive,inactive
COc1cc(CCC(C)=O)ccc1O,inactive,inactive,inactive,inactive,inactive,inactive,inactive,inactive,inactive,inactive,inactive,3.75 µM (active),inactive,inactive,inactive,inactive,inactive,inactive,inactive,inactive
CCn1cc(C(=O)O)c(=O)c2cnc(N3CCNCC3)nc21,inactive,inactive,inactive,inactive,inactive,inactive,inactive,inactive,inactive,inactive,inactive,inactive,inactive,inactive,inactive,inactive,inactive,,inactive,inactive
Cc1ccc(C)cc1,inactive,inactive,inactive,inactive,inactive,inactive,inactive,inactive,inactive,inactive,inactive,inactive,inactive,inactive,inactive,inactive,inactive,inactive,inactive,inactive
[O-][n+]1ccc(Cl)cc1,inactive,inactive,inactive,inactive,inactive,inactive,inactive,inactive,inactive,inactive,inactive,inactive,inactive,inactive,inactive,inactive,inactive,inactive,inactive,inactive
CNC(=O)Nc1ccc(Cl)c(Cl)c1,inactive,inactive,inactive,inactive,inactive,inactive,inactive,inactive,inactive,inactive,inactive,inactive,inactive,inactive,,,inactive,inactive,inactive,inactive
COc1ccc(-c2coc3cc(O)cc(O)c3c2=O)cc1,inactive,inactive,inactive,inactive,inactive,inactive,inactive,inactive,inactive,inactive,inactive,inactive and 33.4 µM (active),inactive,inactive,,,,,inactive,inactive
O=C1Cc2cc(Cl)ccc2N1,inactive,inactive,inactive,inactive,inactive,inactive,inactive,inactive,inactive,inactive,inactive,inactive,inactive,inactive,inactive,inactive,inactive,inactive,inactive,inactive
CO[Si](CCCNCCC[Si](OC)(OC)OC)(OC)OC,inactive,inactive,inactive,inactive,inactive,inactive,inactive,inactive,inactive,inactive,inactive,inactive,inactive,inactive,inactive,inactive,inactive,inactive,inactive,inactive
